Results taken from PubChem BioAssay AID686979 (National Center for Advancing Translational Sciences (NCATS), 2013).
Where “and” joins values, the source holds several entries; their conditions need not be identical. Identical values can stand only once. The campaign covered roughly 420,000 compounds. About 50,000 (12%) were called active. Entries that show only a call come without a potency. Another 26% or so got no clear call; they are omitted. This is one part of a sample in which actives are shown more often than they occur. Values without a mark were called inactive. The call rests on the fitted dose curve; in most records, active means well fitted inhibition curve with a large enough effect; inconclusive means small, poorly fitted or top-dose-only effect; inactive means flat fitted curve, though single readings scatter.

Test: qHTS for Inhibitors of human tyrosyl-DNA phosphodiesterase 1 (TDP1): qHTS in cells in presence of CPT; further: nearly all actives have a fitted effect of over 55% in size
Conditions: chicken DT40 Tdp1-/-;hTDP1 cells + 20 nM CPT, ATP luminescence, 48 h; series mostly up to 46.2 µM
How it was run: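 Chicken DT40 Tdp1-/- cells stably complemented with human TDP1 were seeded at 400 cells/well in medium containing 20 nM camptothecin, exposed to pin-transferred compounds, and grown at 37 °C for at least 48 hr. Viability was read as ATP luminescence.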
Potency means the concentration at half of the fitted maximal effect.

SMILES	Potency	activity change, negative = growth inhibition
Oc1cc2c(cc1CN1CCN(c3ccccc3)CC1)OCO2	inactive	
CCOC(=O)C1(Cc2ccc(Cl)cc2)CCN(C(C)CCn2cccn2)CC1 (centres undefined)	inactive	
CN(C(=O)CSc1nc2ccc(NC(=O)COc3ccccc3)cc2s1)c1ccccc1	25.9 µM (active)	
COC(=O)C1=C(c2ccc(C(C)=O)cc2)C[C@@H]2CC[C@H]1N2C(=O)NCCNC(C)=O	inactive	
C[C@]12CCC3C(CC[C@H]4[C@H](O)[C@H](O)CC[C@]34C)C1CCC2=O (some centres undefined)	16.4 µM (active)	
Clc1ccc([C@@H]2C[C@H]3CC[C@@H]2N3)cn1	inactive	
NCC(O)c1ccc(O)cc1 (centres undefined)	inactive	
CCC(C)(O)C(=O)OC1C(=O)OC2CC3C(C)=CC(=O)C(O)C3(C)C3C4(O)OCC23C1C(C)C4O (centres undefined)	0.116 µM (active)	
CCOC(=O)C(O)(c1ccc(NC(=O)c2ccco2)c(OC)c1)C(F)(F)F (centres undefined)	inactive	
CC(C(=O)Nc1ccc(Cl)cc1Cl)N1CC=C(c2ccccc2)CC1 (centres undefined)	inactive	
O=c1[nH]c(=S)[nH]c(O)c1/C=C1\C=Nc2ccccc21	7.31 µM (active)	
CCCC(C)n1[nH]c(=O)c2c1NC(=O)CSC2c1ccc(OC)c(OC)c1 (centres undefined)	inactive	
COc1ccc(C2Oc3c(I)c(OC)cc(OC)c3CC2O)cc1OC (centres undefined)	inactive	
CC(C)(C)[C@]1(O)C[C@@H]2OC(=O)C[C@@]23C(=O)O[C@@H]2OC(=O)[C@H](O)[C@]213	inactive	
O=[N+]([O-])c1ccc(Cl)c(Cl)c1	inactive	
CC(C)c1ccc(OCC(=O)N2CCCN(C)CC2)cc1	inactive	
CNC(=O)O/N=C(\N)Cc1csc2ccccc12	inactive	
OC[C@@H]1CN(Cc2ccncc2)C[C@H](n2cnc3c(N4CCN(c5ccccc5)CC4)ncnc32)O1	2.06 µM (active)	
O=C(NCC(c1cccnc1)N1CCN(c2ccccc2)CC1)Oc1ccccc1 (centres undefined)	inactive	
Cc1ccsc1C(=O)C1CCCN(Cc2ccc(O)cc2)C1 (centres undefined)	inactive	
CC[N+](C)(CC)CCC[n+]1c(-c2ccccc2)c2cc(N)ccc2c2ccc(N)cc21	2.58 µM (active)	
CC12CN3CC(C)(CN(C1)C3c1cccs1)C2 (centres undefined)	inactive	

SMILES	Potency	activity change, negative = growth inhibition
CCCCC/C=C\C/C=C\C/C=C\C/C=C\CCCCCC(=O)NCCO		-4.85% [at 4.12 µM]
CCCCCn1c(=O)c(C(=O)NCc2ccccn2)c(O)c2ccccc21	20.6 µM (active)	
CC(C)Oc1cccc(C(=O)C2CCCN(C3CCOCC3)C2)c1 (centres undefined)	inactive	
O=c1[nH]c(=O)n(CCc2ccccc2)c(O)c1/C=N/N1CCOCC1	inactive	
CC(=NCC1CCCO1)c1c(O)n(-c2ccccc2)c(=O)[nH]c1=O (centres undefined)	inactive	
COc1ccc2cc1Oc1ccc(cc1)C[C@H]1c3cc(c(OC)cc3CCN1C)Oc1c(O)c(OC)cc3c1[C@H](C2)N(C)CC3	8.2 µM (active)	
CC(=O)Nc1ccccc1C(=O)OCC(=O)c1cccc2ccccc12	inactive	
O=c1[nH]c(=O)n(-c2ccc(F)cc2)c(O)c1C=NCCN1CCCCC1	inactive	
Fc1ccc(N2CCN(Cc3ccc4c(c3)OCO4)CC2)cc1	inactive	
CCCCC(=O)N/N=C/c1c(O)n(-c2ccccc2)c(=O)[nH]c1=O	inactive	
Cc1ccc(Cn2nnnc2CN2CCC(n3nnc4ccccc43)CC2)cc1	inactive	
CN(C)/C=C(\C=[N+](C)C)c1[nH]ncc1[N+](=O)[O-]	inactive	
CNCC[C@H](Oc1ccc(C(F)(F)F)cc1)c1ccccc1	7.5 µM (active)	
CC(C)(Cc1c[nH]c2ccc(Cl)cc12)NCCOc1ccccc1OCC1CC1	21.1 µM (active) and 6.51 µM (active)	
O=C(CN1CCCCC1)Nc1ccc(Br)cc1C(=O)c1ccccc1Cl	inactive	
CC(CCC(=O)O)C1CCC2C3C(O)C[C@@H]4CC(O)CC[C@@]4(C)C3CC[C@@]12C (some centres undefined)	inactive	
COc1cc(C(c2c(O)c3ccccc3oc2=O)c2c(C)n(C)n(-c3ccccc3)c2=O)ccc1O (centres undefined)	inactive	
CC(=O)c1ccc(OC(NC(=O)Cc2ccccc2)C(Cl)(Cl)Cl)cc1 (centres undefined)	inactive	
CC1=CC(=O)C2=C(C)C[C@H](O)[C@H]3[C@H](C)C(=O)O[C@@H]3C12 (some centres undefined)	inactive	
Cc1cc2ccccn2c1C(C[N+](=O)[O-])c1c(F)cccc1Cl (centres undefined)	18.4 µM (active)	
Nc1ccc([N+](=O)[O-])cc1	inactive	
CC(C)(c1ccc(OC[C@@H]2CO2)cc1)c1ccc(OC[C@H]2CO2)cc1	10.6 µM (active)	

SMILES	Potency	activity change, negative = growth inhibition
Cc1cccc(NC(=O)OC2CN3CCC2CC3)c1 (centres undefined)	inactive	
C[N+]1(C)CCOC(O)(c2ccc(-c3ccc(C4(O)C[N+](C)(C)CCO4)cc3)cc2)C1 (centres undefined)	inactive	
CN1C2CC3CC1C(O3)C2O (centres undefined)	inactive	
COC([CH2][Hg])CNC(=O)c1ccccc1OCC(=O)O (centres undefined)	1.06 µM (active)	
COc1ccc(-c2nn(CCC#N)cc2C(=O)Nc2ccc(C(C)=O)cc2)cc1	inactive	
Cc1ccc(S(=O)(=O)N(C)c2ccc(C(=O)NCC3(N(C)C)CCCCC3)cc2)cc1	inactive	
CN(C)C(=O)Oc1cc(OC(=O)N(C)C)cc(C(O)CNC(C)(C)C)c1 (centres undefined)	inactive	
c1ccc(N2Cc3ccccc3-n3nncc3C2)nc1	inactive	
O=C(c1cc(S(=O)(=O)N2CCOCC2)ccc1F)N1CCC2(CC1)OCCO2	inactive	
CCN1CCN(C(=O)Cc2coc3cc(C)cc(C)c23)CC1	inactive	
CC(=O)Nc1ccc(C(=O)C(Cc2ccccc2)N(C)C)cc1 (centres undefined)	inactive	
O=C(Cc1ccccc1[N+](=O)[O-])N1CCN(Cc2ccc3c(c2)OCO3)CC1	inactive	
C[C@]12CCC3C(CC[C@H]4C[C@@H](O)CC[C@]34C)C1C[C@@H](O)[C@H]2O (some centres undefined)	inactive	
Cc1cc(C)cc(C(=O)N(CCc2ccccc2)C2=CC3CCC(C2)N3C)c1 (centres undefined)	20.6 µM (active)	
C[C@]12CCC3C(CC[C@H]4[C@H](O)[C@H](O)CC[C@]34C)C1CC[C@@H]2O (some centres undefined)	inactive	
CC(=O)Nc1cc(-c2cccc(CO)c2)cn2c(-c3cccc(C(F)(F)F)c3)cnc12	11.6 µM (active)	
C=CCn1c(O)c(/C=N/N2CCOCC2)c(=O)[nH]c1=S	inactive	
COC1=CC=C2[C@H]3Cc4ccc(OC)c5c4[C@@]2(CCN3C)C1O5 (some centres undefined)	inactive	
COc1cc2[nH]c(C)c(CCN3CCN(c4ccccc4)CC3)c2cc1OC	7.94 µM (active)	
CC(=O)N(C1=NCCCS1)c1ccccc1F	inactive	
